Source: PubChem BioAssay (National Center for Advancing Translational Sciences (NCATS))
IMPase cell inh – qHTS Assay for Identifying the Cell-Membrane Permeable IMPase Inhibitors; Inositol monophosphatase 1 (Rattus norvegicus), P97697; CHO-M1 cells, IP1 accumulation, HTRF TR-FRET ratio; inhibition (IP1 accumulation), % at 46.1 µM; 120,000 tested, under 10 active; AID 901, 2007; active = well fitted curve in the direction sought with a large enough effect in the signal ratio, not every such curve was filed as active; inconclusive = small, poorly fitted or top-dose-only effect, or a change in a side signal; inactive = no such curve, though single readings can be large or run the other way; the % refers to the signal ratio;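 note: cells stimulated with carbachol in lithium chloride buffer; plate controls were DMSO basal wells for no effect and reference inhibitor wells for full effect; higher means more IMPase inhibition seen as more IP1 and lower FRET ratio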
Target sequence (P97697 whole entry, looked up): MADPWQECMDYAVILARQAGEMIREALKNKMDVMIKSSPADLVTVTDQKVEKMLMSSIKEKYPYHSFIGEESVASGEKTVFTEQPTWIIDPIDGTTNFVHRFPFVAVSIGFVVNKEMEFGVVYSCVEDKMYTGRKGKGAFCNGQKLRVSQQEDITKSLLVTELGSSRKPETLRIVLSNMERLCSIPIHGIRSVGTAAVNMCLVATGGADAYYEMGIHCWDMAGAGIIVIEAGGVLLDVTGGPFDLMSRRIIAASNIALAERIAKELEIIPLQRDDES
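CHO-M1 cells (CHO stably expressing M1 receptor), compound up to 46 uM final, stimulated with carbachol (50 uM as added) in buffer with 50mM LiCl, pH 7.4, 30 min at 37C. Cytosolic IP1 read by TR-FRET; AC50 from Hill fits.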
HttQ103 aggreg – qHTS Multiplex Assay to Identify Dual Action Probes in a Cell Model of Huntington: Aggregate Formation (GFP) | PC12 HttQ103-GFP aggregates, Acumen cytometry, 40 h | Potency, µM (top dose mostly 46.1 µM), without a hit: top-dose activity change, negative = inhibition, most hits filed as inhibitors | 1.1% of 220,000 active; note: potency is the fitted concentration of half-maximal effect; % is set by controls: 0 for no effect and ±100 for the full control effect; nearly all actives have a fitted effect of over 60% in size
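Aggregate formation scored by laser-scanning cytometer (488 excitation, 500–530 emission) in lysed PC12 cells expressing Q103-GFP after 100 nM tebufenozide induction; library tested in dose series, with ATPLite reagent added in the multiplex.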
HTT cytoprotect – qHTS Multiplex Assay to Identify Dual Action Probes in a Cell Model of Huntington: Cytoprotection (ATP). PC12 HTT-Q103 induced, cytoprotection, ATP luminescence, 40 h. Potency, µM (series often up to 56.4 µM), for the others: cytoprotection (ATP increase), actives largely listed as activators. 0.14% of 230,000 active. AID 1471, 2008; note: potency is the fitted concentration of half-maximal effect; % of control where 0% means no effect; nearly all actives have a fitted effect of over 45% in size
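PC12 cells with ecdysone-inducible HTT exon 1 Q103-GFP, induced with 100 nM tebufenozide and co-treated with library compounds in a dose series (1536-well, 1500 cells/well). Cytoprotection read as ATP content by ATPlite luminescence.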
PNC inhibitor – High Content Assay for Compounds that inhibit the Assembly of the Perinucleolar Compartment; PC3M PTB-GFP, PNC prevalence imaging, 16 h; stronger effect = lower value; activity change (PNC), negative = inhibition, % at 10 µM; 3.1% of 140,000 active; AID 2417, 2010;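 active = readout at or below -70, meaning at least 70% loss of cells showing the perinucleolar compartment, a nuclear body marking cancer cells; inconclusive = readout between -30 and a set limit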;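 note: plate controls were DMSO wells for no effect and camptothecin positive control wells for full effect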
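PC3M cells stably expressing PTB-GFP, 750–1000 cells/well, treated 16 h at 37 °C with compound (23 nl of library stock), in duplicate. After paraformaldehyde fixation and Hoechst stain, imaged at 20x; PNC prevalence scored by image analysis.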
NPSR antag – qHTS Assay for Antagonists of the Neuropeptide S Receptor: cAMP Signal Transduction; CHO-NPSR cells, cAMP TR-FRET, antagonist mode; Potency, µM (series often up to 38.3 µM), inactives show top-dose activity change, negative = inhibition, hits mostly inhibitors; 1% of 220,000 active; note: potency is the fitted concentration of half-maximal effect; % is set by controls: 0 for no effect and ±100 for the full control effect; nearly all actives have a fitted effect of over 50% in size
Target sequence (Q6W5P4 whole entry, looked up): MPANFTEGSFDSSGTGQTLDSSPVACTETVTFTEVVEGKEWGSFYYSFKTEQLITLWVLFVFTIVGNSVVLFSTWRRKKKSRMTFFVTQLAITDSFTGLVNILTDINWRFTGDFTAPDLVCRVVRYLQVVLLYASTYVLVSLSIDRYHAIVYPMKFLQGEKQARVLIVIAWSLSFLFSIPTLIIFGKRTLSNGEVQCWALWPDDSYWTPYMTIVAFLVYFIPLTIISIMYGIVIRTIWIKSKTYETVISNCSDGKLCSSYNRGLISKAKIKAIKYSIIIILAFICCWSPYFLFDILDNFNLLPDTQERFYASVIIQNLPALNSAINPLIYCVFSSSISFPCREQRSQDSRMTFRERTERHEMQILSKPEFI
ALOX12 inhib – qHTS Assay for Inhibitors of 12-hLO (12-human lipoxygenase); Polyunsaturated fatty acid lipoxygenase ALOX12 (Homo sapiens), P18054; purified 12-hLO, xylenol orange hydroperoxide absorbance; Potency, µM (doses to about 57.1 µM), for the others: at the highest dose activity change, negative = inhibition, hits mostly inhibitors; 0.12% of 150,000 active; AID 1452, 2008; note: potency is the fitted concentration of half-maximal effect; % is set by controls: 0 for no effect and ±100 for the full control effect; nearly all actives have a fitted effect of over 55% in size
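150 nM 12hLO, 25 mM Hepes pH 7.0 + 0.01% Triton X-100; cpd preinc 15 min RT; 40 uM arachidonic acid, 30 min RT; Fe-XO 30 min; A573/A405 ratio as read-out.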
Active calls of the source: *; ? = inconclusive; . = not tested or not shown; [ ] = dose if it differs, or a comment. An excerpt weighted towards active compounds, which were near 3.3% of everything screened. Unless noted, calls come from the whole dose curve; as a rule, active = well fitted curve in the direction sought with a large enough effect; inconclusive = small, poorly fitted or top-dose-only effect, or another doubt; inactive = no such curve, though single readings can be large; an effect the other way counts as inactive or inconclusive.

SMILES	IMPase cell inh	HttQ103 aggreg	HTT cytoprotect	PNC inhibitor	NPSR antag	ALOX12 inhib
CCNC(=S)NNC(=O)c1ccncc1	.	30%	.	.	5%	.
COc1cccc(Cn2c(=O)cnc3cnc(Nc4cccc(OC)c4)nc32)c1	.	.	-75%	.	.	.
O=C(CNS(=O)(=O)/C=C/c1ccccc1)OCC(=O)N1CCC(Cc2ccccc2)CC1	-2	0%	-6%	-107*	-14%[46.1 µM]	-2%
O=C1/C(=C\c2ccco2)SC(=S)N1c1ccccc1	.	13%	.	-5	-19%	-26%
Oc1c(Br)cc(C=Nc2ccc3nc(-c4ccccc4)[nH]c3c2)c(O)c1Br	.	-9%	-29%	.	10µM*	.
Cc1ccc(CSC(Nc2ccc(F)cc2)=C(C#N)C#N)cc1	.	6.3µM*	-30%[10 µM]	?	-27%	-8%
COC(=O)C1=C(C)N=C2SCCC(=O)N2C1c1ccc(OC(=O)c2ccco2)cc1 (stereo not drawn)	-2	4%	14%[10 µM]	57	3%	1%
CC(=O)N(C(C)=O)c1c(C#N)c(C)n(-c2ccccc2)c1C(=O)c1ccccc1	8	-2%	-21%[0.074 µM]	-93*	-2%[46.1 µM]	-5%
C=CC[C@@H]1[C@H](O)CC[C@@]2(C)[C@H]1CC[C@@H]1[C@@H]2CC[C@]2(C)C([C@H](C)CCCC(C)C)CC[C@@H]12 (stereo partly drawn)	.	.	-5%	.	.	.
O=C(/C=C/Nc1ccccc1F)c1ccc(Br)cc1	.	17%	-18%[10 µM]	-115*	10%	2%
CCOc1ccc(C(=O)Nc2c(C(N)=O)oc3ccccc23)cc1	-8	-11%	-21%[10 µM]	-119*	8%	-9%
O=C(CNc1ccccc1)N/N=C/c1c[nH]c2ccccc12	?	2%	14%[10 µM]	-119*	-15%	-1%
CC(=O)[C@@H]1[C@H]2[C@@H](C(=O)[C@H]3OC[C@H]2O3)[C@@H]2C=Cc3ccccc3N12	.	.	-14%	.	.	.
COc1ccc(NC(=O)CSc2nc(-c3cc(OC)c(OC)c(OC)c3)[nH]c2-c2ccc(F)cc2)cc1	28	.	.	.	.	.
Cn1cc(-c2nc3cncnc3n(CCN)c2=O)c2ccccc21	.	.	-6%	.	.	.
Cc1ccc(C(=O)c2cncc(Br)c2)cc1	4	14µM*	13%	-1	3%[46.1 µM]	-1%
CN(C)Cc1c(-c2ccc(Cl)cc2)nc2ccccn12	.	0.032µM*	-38%	.	18%	.
CCOC(=O)c1sc(NC(=O)COC(=O)Cn2cnc3ccccc32)c(C(=O)OCC)c1C	7	24%	0%[10 µM]	-97*	-28%	0%
C[C@H](CCC(=O)NCC(=O)O)C1CC[C@H]2[C@H]3C(C[C@H](O)[C@]12C)[C@@]1(C)CC[C@@H](O)C[C@H]1C[C@H]3O (stereo partly drawn)	.	.	-34%	.	.	.
Cc1cc(C)n(-c2nc3ccccc3nc2Nc2cc(C(=O)O)ccc2C)n1	-1	.	.	.	.	.
CCOC(=O)CCC(NC(=O)CCC(=O)NC(CCC(=O)OCC)C(=O)OCC)C(=O)OCC (stereo not drawn)	.	-2%	10%[10 µM]	-134*	16%	0%
Cc1ccc(S(=O)(=O)Nc2ccc(S(=O)(=O)Nc3ncccn3)cc2)cc1	9	8%[9.22 µM]	1%	?	-21%[46.1 µM]	0%
O=C(CCl)Nc1cccn2ncnc12	-4	20µM*	-73%	46	-15%[46.1 µM]	9%
COc1cc2c(cc1OC)C(C)N(C(C)=O)CC2 (stereo not drawn)	2	-23%	7%[10 µM]	?	-13%[46.1 µM]	1%
Cc1cc(C(=O)N/N=C/c2cccnc2)cs1	.	-11%	.	-114*	0%	-4%
SMILES	IMPase cell inh	HttQ103 aggreg	HTT cytoprotect	PNC inhibitor	NPSR antag	ALOX12 inhib
OC[C@H]1NC[C@@H](O)[C@@H](O)[C@H]1O	-1	.	-4%	.	.	1%
N#CC(Sc1ccccn1)c1ccc(Cl)cc1Cl (stereo not drawn)	.	-6%	5%	.	-6%	.
O=C(Nc1ccc(Oc2ccccc2)cc1)C1CCN(c2c3c(nc4ncnn24)CCC3)CC1	17	8.9µM*	-66%	67	13µM*	-3%
CC(=O)/C=C/n1c(=S)oc2ccccc21	.	7.1µM*	-96%[10 µM]	?	-13%	3%
Cc1ccccc1CSCC(=O)N1CCN(c2ccccc2)CC1	.	1%	.	?	-17%	-2%
c1cn(-c2ncnc3ccc(-c4ccoc4)cc23)cn1	.	.	2.5µM*	.	.	.
COc1ccccc1Nc1nc(-c2c(C)nc3ncccn23)cs1	.	-4%[9.22 µM]	-11%[10 µM]	.	41%	.
COc1cc(NS(C)(=O)=O)ccc1Nc1c2ccccc2nc2ccccc12	13	-36%	-326%	.	?	-6%
Nc1c(S(=O)(=O)c2cccs2)c2nc3ccccc3nc2n1/N=C/c1cccc(O)c1	6	?	-57%	30	7.9µM*	-12%
Cc1oc2cc(O)cc(C)c2c(=O)c1-c1cnn(-c2ccccc2)c1	9	?	-8%[10 µM]	-115*	?	-11%
COCC(=O)Nc1cc(Cl)ccc1C	.	13%	14%	.	17%	.
CCCCOc1ccc(C2CCC(C(C)=O)C(C)C2)cc1 (stereo not drawn)	.	-7%[9.22 µM]	19%[10 µM]	.	-9%	.
O=c1c(-c2ccc(F)cc2)nc2cnc(Oc3cccc(Cl)c3)nc2n1C[C@H]1CCCO1	.	.	9%	.	.	.
COc1ccc(-n2ncc3c(SCC(=O)N4CCN(c5ccccc5OC)CC4)ncnc32)cc1	3	26%	22%[10 µM]	-119*	-4%	4%
Cc1nc2cnc(N3CCN(C)CC3)nc2n(Cc2ccc(F)cc2)c1=O	.	.	9%	.	.	.
